Measured values reported in PubChem BioAssay AID624417 (National Center for Advancing Translational Sciences (NCATS), 2012).
Screen size: about 410,000 compounds; about 6,400 (1.6%) were called active. A call without a number means that no potency is given here. Another 20% or so got no clear call; they are omitted. The call rests on the fitted dose curve; in most records, active means well fitted inhibition curve with a large enough effect; inconclusive means small, poorly fitted or top-dose-only effect; inactive means no such curve, though single readings can be large or run the other way. The sample as a whole holds a higher share of actives than the screen did.

molecular target: Glucagon-like peptide 1 receptor (Homo sapiens) (UniProt P43220); experiment: qHTS of GLP-1 Receptor Inverse Agonists (Inhibition Mode); conditions: HEK293 GLP-1R CRE-luciferase, luminescence, 24 h, GLP-1R form is constitutively active; series mostly up to 38.3 µM; further: nearly all actives have a fitted effect of over 55% in size
Method in brief: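 HEK293 cells stably co-expressing a cAMP-responsive luciferase reporter and constitutively active GLP-1R were seeded, incubated 12 h, then exposed to compounds for 24 h at 37 C. Luminescence was read 12 min after detection reagent; inverse agonists lower signal.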
Potency means the concentration at half of the fitted maximal effect.

Glucagon-like peptide 1 receptor (Homo sapiens), sequence (P43220 whole entry, looked up): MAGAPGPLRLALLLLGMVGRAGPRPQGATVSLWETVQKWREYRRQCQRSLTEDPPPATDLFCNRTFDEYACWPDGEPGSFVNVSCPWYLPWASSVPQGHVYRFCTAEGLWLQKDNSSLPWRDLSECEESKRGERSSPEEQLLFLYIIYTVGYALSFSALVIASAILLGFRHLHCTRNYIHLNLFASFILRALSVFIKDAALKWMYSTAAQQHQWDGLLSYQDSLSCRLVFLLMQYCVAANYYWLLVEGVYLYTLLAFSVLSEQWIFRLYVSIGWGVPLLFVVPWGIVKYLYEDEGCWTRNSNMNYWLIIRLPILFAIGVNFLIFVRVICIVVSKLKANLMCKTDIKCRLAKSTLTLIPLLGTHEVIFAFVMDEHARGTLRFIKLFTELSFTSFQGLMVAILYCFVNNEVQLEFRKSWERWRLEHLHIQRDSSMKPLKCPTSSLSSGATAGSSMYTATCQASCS

SMILES	Potency
CCCCc1ccc(S(=O)(=O)NC(=O)C2(C)CCN2C(=O)c2ccccc2)cc1 (centres undefined)	inactive
CCc1ccccc1NC(=O)/C(=C/c1ccccc1)c1ccccc1	11.2 µM (active)
COc1cc(C=NC2CCCCC2)ccc1O	inactive
C[C@H](NC(=O)CC[C@H]1O[C@@H](n2ccc(=O)[nH]c2=O)[C@H](O)[C@@H]1O)c1cccc2ccccc12	inactive
O=C(OCc1cn([C@H]2C[C@H](c3ccccc3)N(C(=O)c3cccs3)C[C@@H]2O)nn1)c1ccccc1	inactive
COc1ccccc1NC(=O)C(CC(=O)O)Cc1cc(C)cc(C)c1 (centres undefined)	inactive
N#Cc1ccc(C(C(=O)NCc2ccccc2)n2c(=O)c(-c3ccco3)nc3ccccc32)cc1 (centres undefined)	inactive
Cc1cccc(Nc2ccccc2C(=O)NCc2ccco2)c1C	12.6 µM (active)
O=C(OCc1ccccc1)N1CCC2CC1c1cc(N3CCN(S(=O)(=O)c4cc(Cl)cc(Cl)c4)CC3)ccc12 (centres undefined)	inactive
COc1ccc(-c2nc(CCNC(=O)c3ccc(Br)o3)cs2)cc1	inactive
CC(C)C1CC2=C(C(=O)OC(C)(C)O2)C(c2ccc(F)cc2)O1 (centres undefined)	inactive
Cc1ccc(NC(=O)c2cccc(S(=O)(=O)N3CCCc4ccccc43)c2)nc1	7.94 µM (active)
COc1ccccc1N(C)S(=O)(=O)c1ccc(C(=O)N2CCC(C(N)=O)CC2)cc1	inactive
CCc1cccc(NC(=O)CN(c2ccc(C)c(C)c2)S(=O)(=O)c2ccsc2C(=O)OC)c1	inactive
O=C(NCc1ccccc1)C1c2ccccc2OCC(=O)N1CCCN1CCOCC1 (centres undefined)	inactive
O=C(NCc1ccco1)c1cccc(-c2ccc3nncn3c2)c1	inactive
N#CCSc1nc2ccc(N3CCOCC3)cc2c(=O)n1CCc1ccccc1	inactive
O=C1NC[C@H](CCCCN2CCN(CCc3ccccc3)C(=O)C2=O)N(CC2CCCCC2)C1=O	inactive
Cc1nn(Cc2ccccc2)c(C)c1CNC(=O)c1ccc(F)c(S(=O)(=O)N2CCOCC2)c1	inactive
CC(=O)Nc1ccc(C=Cc2ccc([N+](=O)[O-])cc2)cc1	inactive

SMILES	Potency
CCc1cc(-c2nnn(CCC3COCCO3)c2CC)ccc1-c1cn(Cc2ccc3ccccc3c2)nn1 (centres undefined)	inactive
Cc1cc(Br)cn2c(Cc3cccc(F)c3)c(-c3cccc(Br)c3)nc12	inactive
CCOc1ccc(NC(=O)CCS(=O)(=O)c2cccc3nsnc23)cc1	inactive
C[C@@H]1CC2=C(C(=O)OC(C)(C)O2)[C@@H](C2CC2)O1	inactive
O=C(Nc1nnc(-c2ccc(F)cc2)s1)c1c(F)cccc1Cl	inactive
CC(=O)NCC(=O)N1CCCC(C(=O)c2ccc3c4c(cccc24)CC3)C1 (centres undefined)	inactive
COc1ccc(NC(=O)C2(C)Cc3c(-c4ccc(C(N)=O)cc4)ccnc3O2)cc1 (centres undefined)	inactive
CCN(CC)CCCNC(=O)c1cn(C)c2ccc(S(=O)(=O)N(C)C3CCCCC3)cc2c1=O	inactive
COc1ccccc1-c1n[nH]nc1C1=CC(=O)CC(C)(C)C1	inactive
CC(=O)Nc1ccc(CNc2nc(NCCN(C)C)nc3cc(-c4ccccc4)sc23)cc1	inactive
CCOc1cccc(-n2nnnc2-c2ccc(OC)cc2)c1	2.51 µM (active)
c1ccc2cc3c(NCCN4CCOCC4)ccnc3cc2c1	10 µM (active)
C[C@@H]1CN([C@H](C)CO)C(=O)CCCn2nncc2CO[C@@H]1CN(C)S(=O)(=O)c1cccc(C#N)c1	inactive
CC1(C(=O)NCc2ccccc2)CSCC(=O)N1CCCn1ccnc1 (centres undefined)	inactive
Nc1ncnc2c1ncn2[C@@H]1O[C@H](C(=O)NS(=O)(=O)c2c(Cl)nc3sccn23)[C@@H](O)[C@H]1O	inactive
Oc1cccc(/C=N/Nc2ccc(Cl)nn2)c1O	1.12 µM (active)
Cc1nc(C(F)(F)F)ccc1C(=O)N1CCC1(C)C(=O)NS(=O)(=O)c1ccccc1Cl (centres undefined)	inactive
O=C(Cn1c(=O)nc(-c2ccccc2)c2cc(Cl)ccc21)NCc1ccc(Cl)cc1	inactive
CCc1nc2c(OCCOc3ccccc3)cccn2c1N(C)C(=O)c1ccc(OC)cc1	inactive
COc1cccc(N2CCN(C(=O)CCCCCn3c(=O)[nH]c4ccccc4c3=O)CC2)c1	inactive

SMILES	Potency
COCCNC(=S)N(Cc1cccnc1)Cc1ccc(OC)c(OC)c1	inactive
O=C(CSc1ccc(Cl)cc1)NC1CC1	inactive
Cc1ccc(S(=O)(=O)NCCC(=O)Nc2cccc(S(N)(=O)=O)c2)cc1C	inactive
CC(=O)c1cccc(-c2cnc3c(NC=O)cc(-c4ccc(N5CCN(C)CC5)cc4)cn23)c1	inactive
COc1cccc(NC(=O)CN(C)C(=O)/C=C/c2cc(OC)ccc2OC)c1	inactive
COc1cccc(CNc2nc3cc(-c4csc5ccccc45)sc3c(=O)n2C)c1	inactive
c1cc(-c2ccc3[nH]ccc3c2)n2ccnc2c1	inactive
CC1=C(C)CC(C(=O)NNC(=O)c2ccccc2O)C(C(=O)O)C1 (centres undefined)	inactive
N#CCSc1nc2c(c(=O)n1Cc1ccccc1)C1(CCCC1)Cc1ccccc1-2	3.98 µM (active)
Cc1ccc(Nc2ccc3cc(S(=O)(=O)N4CCCCC4)ccc3n2)cc1F	2.82 µM (active)
CCOC1=C2[C@H]([C@H]3C(=O)N(c4ccccc4)C(=O)[C@H]3C1)[C@@H](c1ccccc1)N(S(=O)(=O)c1ccc(C)cc1)[C@H]2c1ccccc1	inactive
Cc1nc(NC(=O)C2CCCCC2)sc1C	8.91 µM (active)
COc1ccc(N(CC(=O)Nc2ccc(F)c(F)c2)S(=O)(=O)c2c(C)[nH]c(=O)[nH]c2=O)cc1	inactive
Cc1cc2c(cc1C)N1C(=O)c3cc4ccccc4cc3NC(=O)C1C(=O)N2 (centres undefined)	inactive
CCCS(=O)(=O)NC(=O)C1(C)CCCN(C(=O)c2cc(C)on2)C1 (centres undefined)	inactive
COC(=O)CNC(=O)c1cc(-c2ccncc2)nc2ccccc12	inactive
Cc1cccc(NS(=O)(=O)c2ccc(C)c(C(=O)NCC(c3ccccc3)N(C)C)c2)c1 (centres undefined)	3.98 µM (active)
O=C1c2ccccc2C(=O)c2c1cccc2N1CCN(CCO)CC1	inactive
CN(Cc1ccccc1)C(=O)[C@@H]1CCCN1C(=O)[C@@H]1CCCN1C(=O)c1c(F)cccc1F	inactive
